# Assay outcomes from PubChem BioAssay.
# Only some compounds are listed: those with a hit (about 0.71% of all), similar ones and a draw of the others.
# PI4K2A inh: inhibitors of human PI4K2A; AID 1346378; activity change, negative = inhibition, % at 76.9 µM; purified PI4K2A, ADP-Glo luminescence, 1 h; hits give low values; 420,000 tested, 0.13% active; in the data active means activity change below about -50%; inconclusive means mostly about -30% to -49%;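 further: -100% = wells without enzyme as full effect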
#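 In this quantitative HTS, ADP production by PI4K2A was quantified luminescently after 1 h at ambient temperature; 100 microM adenosine served as plate-quality control.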
# USP1-UAF1 inh: USP1/UAF1 (human) deubiquitinase inhibition; recombinant USP1/UAF1, Ub-Rhodamine cleavage fluorescence; O94782; Potency, µM (titrated, usually from 57.1 µM), inactives show at the top dose activity change, negative = inhibition, usual class: inhibitors; 390,000 tested, 0.23% active; further: potency means the concentration at half of the fitted maximal effect; nearly all actives have a fitted effect of over 60% in size
# Target sequence (O94782 whole entry, looked up): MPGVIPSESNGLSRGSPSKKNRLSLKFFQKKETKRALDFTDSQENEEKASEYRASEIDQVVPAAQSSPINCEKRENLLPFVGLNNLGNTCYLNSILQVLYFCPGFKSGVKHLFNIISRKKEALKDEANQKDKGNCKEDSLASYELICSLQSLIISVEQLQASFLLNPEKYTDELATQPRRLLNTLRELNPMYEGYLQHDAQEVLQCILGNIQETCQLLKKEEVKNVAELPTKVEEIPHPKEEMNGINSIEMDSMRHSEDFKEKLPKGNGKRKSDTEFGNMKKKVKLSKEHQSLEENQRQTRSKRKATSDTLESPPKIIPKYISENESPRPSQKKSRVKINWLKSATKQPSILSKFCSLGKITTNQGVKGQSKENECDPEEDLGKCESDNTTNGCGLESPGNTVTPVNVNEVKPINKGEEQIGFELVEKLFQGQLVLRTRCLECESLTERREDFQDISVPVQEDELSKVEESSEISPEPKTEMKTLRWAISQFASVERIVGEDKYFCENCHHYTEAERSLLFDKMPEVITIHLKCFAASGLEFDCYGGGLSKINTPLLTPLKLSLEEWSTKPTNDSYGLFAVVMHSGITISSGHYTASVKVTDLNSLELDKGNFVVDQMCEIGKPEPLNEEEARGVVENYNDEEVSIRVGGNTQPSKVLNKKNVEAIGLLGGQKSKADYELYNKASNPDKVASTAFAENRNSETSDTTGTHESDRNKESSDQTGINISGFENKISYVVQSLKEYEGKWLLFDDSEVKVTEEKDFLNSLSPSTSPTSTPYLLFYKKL
#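 USP1/UAF1 complex (1 nM) preincubated 15 min at room temperature with compound, then Ub-Rho substrate (150 nM final) added. Kinetic fluorescence at 480/540 nm over 6 reads at 60 s intervals; 50 mM HEPES pH 7.8, 0.5 mM EDTA, 0.1 mg/ml BSA, 1 mM TCEP, 0.01% Tween-20.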
# GALK inh: galactokinase (human) inhibition; Purified GALK, Kinase-Glo residual ATP luminescence; Potency, µM (top dose mostly 57.5 µM), for the others: top-dose activity change, negative = inhibition, actives largely listed as inhibitors; 270,000 tested, 0.007% active; AID 1868; P51570; further: potency means the concentration at half of the fitted maximal effect
#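 The enzyme phosphorylates galactose (100 uM) using ATP (35 uM); inhibition is detected as higher residual ATP, quantified by bioluminescence after 1 h reaction at room temperature, pH 8.0.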
# FBPA coupling cs: inhibits coupling enzyme system, counter-screen for aldolase hits. coupling enzyme system counterscreen, AmpLite Red fluorescence. activity change, negative = inhibition, % at 58.2 µM, hits read low. 290,000 tested, 0.67% active. AID 2472; in the data active means activity change below about -30%
#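 Counterscreen of the coupled detection system alone, without aldolase: glyceraldehyde-3-phosphate coupling enzymes plus AmpLite Red readout. Compounds at 57.5 uM final, 10 min RT preincubation, 20 min RT reaction, fluorescence 525/598 nm.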
# USP2a inh: inhibitors of human ubiquitin-specific protease USP2a; Potency, µM (highest dose often 38.3 µM), for inactives: at the top dose activity change, negative = inhibition, most hits filed as inhibitors; O75604; USP2 core, Ub-CHOP2 coupled fluorogenic reporter, 485/531; 330,000 tested, 0.01% active;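 further: potency means the concentration at half of the fitted maximal effect; plate controls were DMSO wells for no effect and full inhibition by NEM control for full effect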
#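 Cell-free coupled assay: 10nM USP2 core preincubated 30min RT with compound in Tris-HCl pH 8.0/CaCl2/CHAPS buffer, then 25nM Ub-CHOP2 and 25nM reporter substrate; fluorescence (Ex 485/Em 531) read after 60min RT, normalized to NEM inhibition, concentration-response curves fitted.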
# Eya2 inh: inhibitors of human Eya2 phosphatase activity. 330,000 tested, 0.006% active. Potency, µM (series often up to 76.9 µM), inactives show at the highest dose activity, negative = inhibition, most hits filed as inhibitors. recombinant Eya2, OMFP fluorescence dephosphorylation (OMFP is methylfluorescein phosphate). AID 488837; further: potency means the concentration at half of the fitted maximal effect
#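 Eya2 protein (added as 0.2 uM solution) was preincubated with compound for 10 min at ambient temperature in 50 mM HEPES pH 7.5, 50 mM NaCl, 5 uM MgCl2, 0.05% BSA, 1 mM DTT. OMFP (added at 50 uM) then reacted 10 min; fluorescence read at 485/525 nm.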
# * marks the source's active call; other numbers are inactive results; u = inconclusive; x = no result shown; ! = not active in a repeat. Unless noted, the call rests on the fitted dose curve; in most records, active means well fitted curve in the direction sought with a large enough effect; inconclusive means small, poorly fitted or top-dose-only effect, or another doubt; inactive means no such curve, though single readings can be large; an effect the other way counts as inactive or inconclusive. Unless noted, on the % scale 0 is the no-effect control and ±100 the full control effect.
SMILES,PI4K2A inh,USP1-UAF1 inh,GALK inh,FBPA coupling cs,USP2a inh,Eya2 inh
O=C(Nc1ccc(N2CCOCC2)c2nonc12)C1CCCC1,u,u,-5%,-41*,-2%,-18%
COc1ccc(-c2cccc(NC(=O)c3ccco3)c2)nn1,-1,-10%,x,x,2%,4%
O=C1C=C(Nc2ccc(O)cc2)C(=O)c2ccccc21,-56*,-27%,9%,-16,-3%,-4%
Cc1cn([C@H]2C[C@H](F)[C@@H](CO)O2)c(=O)[nH]c1=O,-2,x,x,x,x,x
O=[N+]([O-])c1ccc(O)c2ncccc12,-20,u,4%,-35*,-7%,2%
CC1=C(C(=O)Nc2ccc(Cl)cc2)C(C(C)C)n2nc(SCc3cccc(C)c3)nc2N1 (centres undefined),-1,-23%,x,x,x,x
CN1CCC(N(Cc2cccs2)c2ccccc2)CC1,-2,x,x,x,x,x
CC1=C(C)/C(=N\OS(=O)(=O)c2ccccc2)C=CC1=O,-20,-11%,-3%,-77*,0%,-9%
S=C(NCc1ccccc1)Nc1ccc2ccccc2c1,-1,-22%,-12%,x,3%,0%
Cc1c(N=c2scc(-c3ccccc3)n2C)c(=O)n(-c2ccccc2)n1C,-14,5%,0%,5,1%,6%
CC1=CC(=Nc2c(C)n(C)n(-c3ccccc3)c2=O)C=C(C)C1=O,-6,-16%,-2%,-48*,2%,-5%
CCOc1ccc(NC(=O)Nc2cc(C)ccc2F)cc1,-64*,-10%,9%,3,5%,25%
CCC(C)C1=CC(=Nc2c(C)n(C)n(-c3ccccc3)c2=O)C=C(C(C)CC)C1=O (centres undefined),2,-15%,2%,-27,3%,-3%
Cc1ccc(N/N=C/c2c(C)c(C#N)c(=O)n(C)c2O)cc1C,-13,-13%,2%,-58*,7%,9%
CN(C)c1ccc(NC(=O)N2CCOCC2)cc1,-16,-10%,3%,-32*,5%,-5%
O=C(COc1ccccc1)N(Cc1ccco1)c1ccc(O)cc1,-3,-10%,-5%,9,2%,14%
COc1ccc(OC)c2c(C)cc(NCCN3CCOCC3)nc12,1,-8%,9%,-30*,1%,-8%
COc1ccccc1/C=N/n1cnnc1,1,u,1%,1,-1%,-14%
C=CCn1c(N)c(C(=O)Nc2cccc(C)c2)c2nc3ccccc3nc21,-14,u,-1%,-34*,-9%,-6%
S=c1[nH]c2cc3ccccc3cc2[nH]1,3,u,5%,-53*!,-5%,5%
COc1ccc(/C=N/NC(=O)c2nn(-c3ccccc3)c(=O)c3c(N)scc23)cc1,-65*,u,-3%,-59*,u,u
Nc1cc(C(F)(F)F)ccc1S,-10,x,x,x,x,x
CCOC(=O)Oc1ccc(CCNC(=O)[C@H](CCSC)NC(C)=O)cc1OC(=O)OCC,1,x,x,x,x,x
N/C(=N\S(=O)(=O)c1cccs1)c1ccccc1,9,3%,-2%,3,1%,-18%
CCCCNC(=O)NS(=O)(=O)c1ccc(NC(=O)CSc2ncnc3scc(-c4ccc(C)cc4)c23)cc1,1,x,x,x,x,x
SMILES,PI4K2A inh,USP1-UAF1 inh,GALK inh,FBPA coupling cs,USP2a inh,Eya2 inh
COC(=O)C1=C(C)N(Cc2ccccc2)C2=C3C(=O)OCCC3[C@@](O)(C(=O)OC)C(=O)N2C1c1ccccc1 (some centres undefined),x,x,x,4,x,x
CCOC(=O)c1c(NC(=O)CCCOc2ccccc2C)sc2c1CCC(C)C2 (centres undefined),2,-26%,x,x,x,x
COc1cc(S(=O)(=O)Nc2ccc(C)cc2)ccc1N=Cc1c(C)[nH]n(-c2ccc(C)cc2)c1=O,-9,-6%,1%,6,-4%,3%
O=C(Nc1cccc(C(F)(F)F)c1)c1ccc2nc(-c3ccco3)c(-c3ccco3)nc2c1,-53*,28µM*,-3%,-39*,-6%,0%
CCOC(=O)c1c(-c2ccco2)csc1N,-2,-17%,5%,-31*,-7%,-13%
N/C(=N\OC(=O)c1ccc(Cl)cc1)c1ccccn1,-70*,-5%,2%,-1,-1%,1%
O=C(NCCCO)Nc1ccc2nc(-c3ccco3)c(-c3ccco3)nc2c1,x,x,-4%,-43*,13%,8%
CC(C)(C)C1=CC(=O)C(N2CCOCC2)=CC1=O,-5,u,-2%,-58*,-1%,4%
CC1(C)OC(=O)C(=CNc2cccc(O)c2)C(=O)O1,-3,-16%,-2%,-1,-2%,u
COc1cccc(C2C(C(=O)/C=C/c3ccco3)=C(O)C(=O)N2CCN2CCOCC2)c1 (centres undefined),-7,-27%,7%,-33*,0%,4%
CCN1C(=O)[C@H]2[C@H]3[C@H](O)[C@H](O)C/C(=N/O[C@@H](C)c4cc(-c5c(C)cc(C)cc5C)no4)[C@@H]3CC[C@@H]2C1=O,x,x,x,5,x,x
Cc1[nH]n(-c2ccccc2)c(=O)c1C(c1ccc(C(=O)O)cc1)c1c(C)[nH]n(-c2ccccc2)c1=O,-20,-12%,1%,13,0%,7%
O=S(=O)(/N=C/c1c(O)ccc2ccccc12)c1ccccc1,-5,-18%,-3%,-36*,2%,12%
CN1C(=O)N(C)c2cccc3cccc1c23,7,-21%,0%,-4,-2%,-7%
CCOC(=O)C1=C(C)OC(=Cc2ccc(OC)cc2)C1=O,0,-24%,x,x,x,x
COc1ccccc1N(C(C)=O)C1=C(Cl)C(=O)c2ccccc2C1=O,-13,18µM*,x,x,x,x
CO[C@H]1COC(=O)[C@@H](CCSC)NC(=O)C/C=C\[C@@H](C)COC(=O)[C@@H](OCc2ccccc2)/C=C\[C@@H]1C,x,x,x,-1,x,x
COC1=C(Nc2ccc(O)cc2)C(=O)c2ccccc2C1=O,u,u,3%,-33*,-2%,-3%
c1ccc(-c2cn3c(n2)-c2ccccc2C3)cc1,-51*,-22%,7%,-5,-1%,-6%
N#Cc1cc([N+](=O)[O-])ccc1Oc1cccc(/C=N/NC(=O)c2cccc(Cl)c2)c1,13,-5%,-3%,-36*,5%,u
CC[C@H](C)[C@H](NC(=O)[C@H](Cc1ccccc1)NC(=O)[C@H](C)NC(=O)[C@H](CC(=O)O)NC(=O)[C@H](CCCCN)NC(=O)[C@H](CO)NC(=O)[C@@H]1CCCN1C(=O)[C@@H]1CCC(=O)N1)C(=O)NCC(=O)N[C@@H](CC(C)C)C(=O)N[C@@H](CCSC)C(N)=O,x,x,x,0,x,x
O=C1c2ccc3c4c(ccc(c24)C(=O)N1NC(=O)C(F)(F)F)CC3,-3,u,2%,5,0%,5%
COc1ccccc1N(C(=O)CCl)c1cn(C(C)=O)c2ccccc12,17,-6%,4%,1,-1%,-4%
